Measured values from PubChem BioAssay AID493168 (National Center for Advancing Translational Sciences (NCATS), 2011).
Records with an inconclusive call do not appear. Values without a mark were called inactive. Activity calls are given as the source filed them. Calls follow the shape of the dose curve; as a rule, active = well fitted inhibition curve with a large enough effect; inconclusive = small, poorly fitted or top-dose-only effect, or effect the other way; inactive = flat fitted curve, though single readings scatter.

Target: Ubiquitin carboxyl-terminal hydrolase 2 (Homo sapiens) (UniProt O75604)
Test: Confirmation Assay for Inhibitors of Ubiquitin-specific Protease USP2a Using CHOP2 as the Reporter; also: nearly all actives have a fitted effect of over 55% in size;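 as to activity change, negative = inhibition: plate controls were DMSO wells for no effect and full inhibition by NEM control for full effect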
Details: USP2 core, Ub-CHOP2 coupled reporter fluorescence; series mostly up to 38.3 µM; activity change, negative = inhibition: at the top concentration
Outline: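 USP2 core (10 nM final) was preincubated with compound for 30 min at RT in Tris-HCl pH 8.0, CaCl2, beta-mercaptoethanol, CHAPS. Ub-CHOP2 and reporter substrate (25 nM final each) were added, and fluorescence (Ex 485/Em 531 nm) was read after 60 min.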
Potency is read from the fitted curve at half-maximal effect.

Chain of Ubiquitin carboxyl-terminal hydrolase 2 (Homo sapiens) (O75604 whole entry, looked up): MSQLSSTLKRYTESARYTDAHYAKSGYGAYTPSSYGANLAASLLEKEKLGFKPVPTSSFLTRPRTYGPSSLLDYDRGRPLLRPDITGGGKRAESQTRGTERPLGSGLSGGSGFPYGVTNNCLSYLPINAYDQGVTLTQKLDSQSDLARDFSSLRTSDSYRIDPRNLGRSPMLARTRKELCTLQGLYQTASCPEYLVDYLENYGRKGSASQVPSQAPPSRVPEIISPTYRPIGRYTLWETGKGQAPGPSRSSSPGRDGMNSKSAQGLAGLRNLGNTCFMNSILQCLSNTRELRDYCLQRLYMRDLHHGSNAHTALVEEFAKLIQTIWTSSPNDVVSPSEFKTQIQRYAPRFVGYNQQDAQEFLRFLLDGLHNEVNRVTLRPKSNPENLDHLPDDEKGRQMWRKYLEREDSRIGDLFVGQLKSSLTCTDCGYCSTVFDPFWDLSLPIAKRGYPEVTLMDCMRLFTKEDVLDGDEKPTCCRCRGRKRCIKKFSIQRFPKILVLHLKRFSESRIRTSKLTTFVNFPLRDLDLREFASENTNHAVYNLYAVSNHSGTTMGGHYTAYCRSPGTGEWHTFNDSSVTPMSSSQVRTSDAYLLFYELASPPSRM

| Structure (SMILES) | activity change, negative = inhibition [%] | Potency |
| --- | --- | --- |
| CC(C)N(C(=O)c1sc2cc([N+](=O)[O-])ccc2c1Cl)C(C)C | 1.04 | – |
| CSc1cccc(NC(=O)c2ccccc2N(C)S(C)(=O)=O)c1 | -1.63 | – |
| Cc1ccc(S(=O)(=O)Nc2ccccc2C(=O)Nc2nc(-c3ccc(F)cc3)cs2)cc1 | – | 14.7 µM (active) |
| O=C1CS/C(=C/C(=O)c2ccccc2)N1 | 3.74 | – |
| CCc1cc2cccc(C)c2nc1SCC(=O)N1CCN(C(=O)c2ccco2)CC1 | 1.25 | – |
| FC(F)(F)c1cnc2c(c1)Nc1ccccc1S2 | 0.666 | – |
| CCc1cc2c(=O)c(-c3nc4ccccc4n3C)coc2c(CN2CCCCC2C)c1O (stereo not given) | 0.458 | – |
| O=C(Nc1cccc(Cl)c1)Nc1nnc(CC2=CCCCC2)s1 | 1.35 | – |
| CN(CC(=O)Nc1cccc2ccccc12)C(=O)c1ccc(NC(=O)CC#N)cc1 | -0.14 | – |
| CCOc1ccc(NC(=O)CSc2nnc(Cn3c(=O)sc4ccccc43)n2C)cc1 | -0.518 | – |
| Cc1cc(NC(=O)c2cccc(S(=O)(=O)N(C)C)c2)n(-c2ccccn2)n1 | -1.59 | – |
| Cc1ccc(S(=O)(=O)Nc2cc(C)c(O)c(S(=O)(=O)c3ccc(C)cc3)c2)cc1 | 5.44 | – |
| COCc1cc(C)nc(OCC(=O)N/N=C\c2cc(C)n(-c3cccc(C(F)(F)F)c3)c2C)c1C#N | 0.0262 | – |
| O=C(Nc1nnc(-c2cccs2)o1)c1cccc(Oc2ccccc2)c1 | -18.2 | – |
| CC(C)(C)NC(=O)CSc1nc(O)cc(=O)n1-c1ccccc1F | 4.95 | – |
| Cc1ccc(-c2c(C#N)c(N)nc3c2CCCCC3)o1 | 3.04 | – |
| CCCOC(=O)CCCCC1SCC(NC(=O)OC)C1NC(=O)OC (stereo not given) | -0.631 | – |
| CCCCn1c(SCC(=O)N2CCC(C)CC2)nc2cc(S(N)(=O)=O)ccc21 | -1.05 | – |
| Cc1cccc2c1N(CCCOc1ccc(C(C)(C)C)cc1)C(=O)C2=O | -3.62 | – |
| CCNc1sc(C(=O)c2cccs2)c(N)c1-c1nc2ccccc2s1 | -0.21 | – |

| Structure (SMILES) | activity change, negative = inhibition [%] | Potency |
| --- | --- | --- |
| C[C@H](CO)N1C[C@H](C)[C@@H](CN(C)S(=O)(=O)c2cccs2)Oc2c(NC(=O)Nc3ccc4c(c3)OCO4)cccc2C1=O | 1.42 | – |
| O=C(N/C(=C/c1cccnc1)C(=O)N1CCOCC1)c1ccco1 | 4.27 | – |
| CC(C)(C)C1CCc2nc(NC(=O)Cc3cn4ccsc4n3)sc2C1 (stereo not given) | -5.16 | – |
| O=C(CN1C(=O)/C(=C2\SC(=S)N(CCS(=O)(=O)O)C2=O)c2ccccc21)Nc1cccc(Br)c1 | – | 5.21 µM (active) |
| Cc1cccc(N2CCN(C(=O)CCc3nc4ccccc4[nH]3)CC2C)c1 (stereo not given) | 2.72 | – |
| Cc1ccc(NC(=O)CCC(=O)OC(C)C(=O)c2ccccc2)cc1 (stereo not given) | 1.96 | – |
| Cc1ccc(NS(=O)(=O)c2cccc(C(=O)OCC(=O)NCc3ccco3)c2)cc1 | -4.99 | – |
| O=C(CSc1nc2ccccc2c(=O)n1CC1CCCO1)NCc1ccccc1 (stereo not given) | 2.33 | – |
| C#CCOCCOCCOCCNc1nc(N2CCN(C(=O)CCCCCCCCCCNC(=O)[C@H]([C@@H](C)CC)n3cc(CCCCCN)nn3)CC2)nc(N2CCN(C(=O)CCCCCCCCCCNC(=O)[C@H]([C@@H](C)CC)n3cc(CCCCN=C(N)N)nn3)CC2)n1 | – | 6.56 µM (active) |
| COc1cccc(C(=O)NC(C)c2ccc(-c3ccccc3)cc2)c1OC (stereo not given) | -3.09 | – |
| CC(NC(=O)COc1ccccc1-c1ccccc1)c1ccccc1 (stereo not given) | 2.1 | – |
| C#CCOCCOCCOCCNc1nc(N2CCN(C(=O)CCCCCCCCCCNC(=O)Cn3cc(C[C@@H](C)O)nn3)CC2)nc(N2CCN(C(=O)CCCCCCCCCCNC(=O)[C@@H]([C@H](C)CC)n3cc(CCCCCN)nn3)CC2)n1 | – | 11.7 µM (active) |
| COc1ccc(NC(=O)C2CC(=O)OC2c2ccccc2)cc1 (stereo not given) | 1.9 | – |
| CC1CCCCN1CCNC(=O)CC1Oc2ccccc2NC1=O (stereo not given) | 5.53 | – |
| CC(C)n1nc(C(=O)Nc2ccccc2N2CCOCC2)c2ccccc2c1=O | 0.877 | – |
| Cc1ccc(N(CC(=O)N/N=C/c2ccco2)S(=O)(=O)c2ccccc2)cc1 | 0.234 | – |
| O=C(NCC(c1cccnc1)N1CCN(c2ccc(F)cc2)CC1)OCc1ccccc1 (stereo not given) | 3.62 | – |
| C#CCOCCOCCOCCNc1nc(N2CCN(C(=O)CCCCCCCCCCNC(=O)Cn3cc(CCCCCN)nn3)CC2)nc(N2CCN(C(=O)CCCCCCCCCCNC(=O)Cn3cc(CCCCCN)nn3)CC2)n1 | – | 10.4 µM (active) |
| O=C(Nc1ncccc1Cl)c1cccc(F)c1 | 1.04 | – |
| O=C(N/N=C1\CC(c2ccccc2)Oc2ccccc21)c1ccc(O)cc1 (stereo not given) | 1.02 | – |
